Shown is part of a subset that was picked to be rich in hits.
MARV entry inh = inhibitors of Marburg virus binding or cell entry; AID 540276; Potency, µM (top dose mostly 37.8 µM), without a hit: at the top dose activity change, negative = inhibition, usual class: inhibitors; 300,000 compounds, 1.8% hits; Marburg virus pseudotyped entry inhibition, cell reporter; calls by dose curve; tested in HEK293 cells; further: potency means the concentration at half of the fitted maximal effect; on the % scale 0 is the no-effect control and ±100 the full control effect
Cycloheximide cs = counter-screen for Shiga toxin inhibitors: cycloheximide protein synthesis inhibition; max response, %; 300,000 compounds, 12% hits; cell reporter, cycloheximide protein synthesis inhibition counterscreen; in the data active means max response mostly above about 13%, no sharp cut-off; inactive means mostly below about 14%; further: read at 38.3 µM for the half of the compounds with a filed dose; 0% is about no effect
Vaccinia mCherry = vaccinia inhibition (mCherry reporter) | AID 720579 | Vaccinia virus mCherry reporter infection, fluorescence | Potency, µM (highest dose often 36.5 µM), without a hit: top-dose activity change, negative = inhibition, most hits filed as inhibitors | 310,000 compounds, 0.63% hits; calls by dose curve; tested in A549 cells; further: potency means the concentration at half of the fitted maximal effect; on the % scale 0 is the no-effect control and ±100 the full control effect; nearly all actives have a fitted effect of over 35% in size
LASV entry inh = inhibitors of Lassa virus binding or cell entry; Lassa virus pseudotype entry inhibition, cell reporter; Potency, µM (top dose mostly 37.9 µM), without a hit: at the top dose activity change, negative = inhibition, hits mostly inhibitors; 300,000 compounds, 1.2% hits; AID 540256; calls by dose curve; tested in HEK293 cells; further: potency means the concentration at half of the fitted maximal effect; on the % scale 0 is the no-effect control and ±100 the full control effect; nearly all actives have a fitted effect of over 50% in size
Vaccinia Venus = inhibitors of vaccinia virus (Venus reporter); Vaccinia virus Venus reporter expression, fluorescence; Potency, µM (top dose mostly 36.5 µM), for inactives: at the highest dose activity change, negative = inhibition, actives largely listed as inhibitors; 330,000 compounds, 0.46% hits; AID 720580; calls by dose curve; tested in A549 cells; further: potency means the concentration at half of the fitted maximal effect; on the % scale 0 is the no-effect control and ±100 the full control effect; nearly all actives have a fitted effect of over 30% in size
Shiga toxin inh = blocks Shiga toxin action in Vero cells; Vero cells, Shiga toxin protein synthesis inhibition reporter; inhibition, % at 38.7 µM; 290,000 compounds, 9.2% hits; AID 2315; in the data active means inhibition mostly above about 28%, no sharp cut-off; inactive means mostly below about 43%; further: 0% is about no effect
* = called active by the depositor; i = inactive; ? = inconclusive; · = no result shown; + = active, no number; [ ] = another dose, or the depositor's remark.

SMILES	MARV entry inh	Cycloheximide cs	Vaccinia mCherry	LASV entry inh	Vaccinia Venus	Shiga toxin inh
CCCn1c(SCC(=O)N2c3ccccc3Sc3ccccc32)nc2c1c(=O)n(C)c(=O)n2C	1%	-3	·	3%	·	-21
Cc1ccc(-n2c(=O)c3ccc(C(=O)NCc4ccco4)cc3n(Cc3ccc(Cl)cc3)c2=O)cc1	16%[46.1 µM]	·	-8%[7.34 µM]	-14%[46.1 µM]	-13%[7.34 µM]	·
O=C(NCCc1ccc(Cl)cc1)c1ccc2ccccc2n1	-2%[46.1 µM]	22*	-9%	-5%	-9%	70*
COC(=O)c1sccc1S(=O)(=O)N1CCN(c2ccc(C)cc2C)CC1	·	·	1%	1%[46.1 µM]	10%	·
CCCCc1nc2cc(C(=O)N3CCCC3)ccc2o1	·	31*	·	·	·	68*
COc1ccccc1C(=O)NNC(=O)c1cccc(C)c1	?	23*	-17%	5%	3%	·
COc1ccc(CN(C(=O)c2nsc(Cl)c2Cl)C(C(=O)NC2CCCC2)c2ccc(OC)cc2)cc1 (stereo unspecified)	?	6	·	21µM*	·	14
CC(=O)c1cccc(OCC(=O)N2CCCc3ccccc32)c1	?	23*	-13%	11%[46.1 µM]	3%	32
CCCn1c(-c2ccccc2)nc2c(=O)n(C)c(=O)[nH]c21	12%	-4	·	-2%	-6%	-19
COC(OC)C1Nc2ccccc2C(=O)N1c1ccc(F)cc1 (stereo unspecified)	0%	·	0%	1%	-11%	·
O=C(Nc1ccncc1)Nc1ccc(F)cc1F	21%	27*	-17%	47%[14.3 µM]	-12%	54*
CCOC(=O)c1ccccc1NC(=O)Cn1c(=O)n(Cc2nc(-c3ccccc3)no2)c(=O)c2ccccc21	·	·	-14%	29%[46.1 µM]	-6%	·
CCN(CC)c1ccc(/C=N/Nc2nc(C)cc(C)n2)cc1	10µM*	20	?	?	?	35
COc1cc(/C=N/NC(N)=S)cc(Br)c1OCc1ccccc1F	?	5	?	?	2.5µM*	9
CC(=O)O[C@H]1[C@H]2O[C@]23[C@@H]2CC[C@@H]4C[C@@H](O)CC[C@]4(C)[C@H]2CC[C@]3(C)[C@H]1c1ccc(=O)oc1	·	-12	·	·	·	-15
CCCCC(=O)Nc1cc(C)c(NC(=O)c2ccco2)cn1	·	16	·	·	·	-5
COc1c(C(=O)Nc2nnc(C3CC3)s2)csc1Cl	·	36*	·	·	·	54*
COc1cc(C=NCc2ccccc2)ccc1O	·	·	-7%	·	-9%	·
Cn1cc(/C=C/c2ccc3ccccc3n2)c2ccccc21	·	·	-22%	·	21%	·
COc1ccc(NC(=O)c2cc3c(=O)n(Cc4cccs4)ccc3nc2C)cc1	·	·	-11%	-10%[46.1 µM]	-8%	·
O=C(NNC(=S)Nc1ccc(Br)cc1)c1ccccc1	?	23*	-25%	34%[46.1 µM]	-16%	34
Cc1nc2cc(NC(=O)[C@@H]3C[C@@H](Sc4ccccn4)CN3Cc3ccccc3)ccc2s1	·	·	-14%	·	-4%	·
Cc1ccc(CNS(=O)(=O)c2ccccc2[N+](=O)[O-])cc1	-13%	29*	·	0%	·	55
O=C(/C=C/c1ccc([N+](=O)[O-])cc1)NCc1cccs1	?	38*	i	?	-28%	13*
COc1ccc(Cl)cc1NC(=O)C/C(C)=N/NC(=O)C(=O)NCc1ccccc1	-1%[46.1 µM]	-1	i	?	-9%	30
SMILES	MARV entry inh	Cycloheximide cs	Vaccinia mCherry	LASV entry inh	Vaccinia Venus	Shiga toxin inh
CN1CCC2(CCN3CCc4c(oc5ccccc45)C3C2)N(C)C1=O (stereo unspecified)	?	·	·	-12%	·	·
Cc1ccc(N(CC(=O)NCCc2ccccc2)S(=O)(=O)N(C)C)cc1	-24%[46.1 µM]	·	0%	-17%[46.1 µM]	6%	·
Cc1ccccc1-c1nnc(-c2cccs2)o1	·	58*	·	·	·	85*
COc1ccccc1OCC(=O)Nc1cc(-c2ccc(C)cc2)no1	?	·	-3%	23%[46.1 µM]	-16%	·
O=C(CCCOc1ccccc1)N1CCN(c2ccc(F)cc2)CC1	9%	24*	·	18%	-13%	112
Cc1ccccc1CSCc1nc(N)nc(Nc2ccccc2C)n1	?	49*	-5%	10%	-10%	85*
O=C(Cn1ccc2ccccc2c1=O)Nc1ccc2c(c1)OCO2	-4%	5	-13%	2%	-6%	0
Cc1ccc(OCC(=O)Nc2ccc(S(=O)(=O)N(C)C3CCN(C)CC3)cc2)c(C)c1	·	-2	·	·	·	-6
CNC(=O)C(C)N1c2cccc3cccc(c23)S1(=O)=O (stereo unspecified)	·	-4	·	·	·	-3
Cc1[nH]n(-c2ccccc2)c(=O)c1C=Nc1cnc2ccccc2c1	5%	-2	·	5%	-7%	-18
CC(=O)N1CC2=C(CCCC2)C(C)CC12CCCCC2 (stereo unspecified)	-18%	·	·	·	·	·
Cc1ccccc1Cn1c(=O)n(CCc2ccccc2)c(=O)c2sc3ccccc3c21	1%[46.1 µM]	·	-10%	20%[46.1 µM]	-13%	·
C/C=C/c1ccc(OCCn2cncn2)c(OC)c1	-1%[46.1 µM]	-1	-22%	-7%	-14%	-5
CN(C)CCCNc1nc(-c2ccccc2)nc2ccccc12	13µM*	0	i	-13%[46.1 µM]	-16%	7
O=C(Nc1ccccc1)OCc1cc(-c2ccccc2Cl)on1	?	39*	·	-24%	4%	69*
COc1cccc(NC(=O)N2CCCc3ccccc32)c1	·	47*	·	·	·	73*
CCn1nnnc1SCC(=O)Nc1nc2ccc(OC)cc2s1	2%[46.1 µM]	25*	-14%	-15%	-18%	+
COc1ccc(NC(=S)N2CCC(c3ccc(C)cc3)C2)cc1 (stereo unspecified)	?	14*	-9%	11%[46.1 µM]	-14%	41
CC(C)CN1CCC(Oc2cccc(C(=O)NCCc3ccccc3)c2)CC1	-14%	27*	-24%	26%	-16%	60*
COc1ccccc1-c1ccc(SCc2ccc([N+](=O)[O-])cc2)nn1	10µM*	24	-27%	?	-14%	26
CCOc1ccc2nc(N3CCCC(C(=O)NC4CCCC4)C3)sc2c1 (stereo unspecified)	·	33*	-10%[7.34 µM]	·	-6%[7.34 µM]	20*
O=C(CSc1nc2c(oc3ccccc32)c(=O)n1-c1ccccc1)Nc1ccccc1F	7%[46.1 µM]	·	-16%	·	-13%	·
Cc1nn(C)c(Cl)c1CN1CCN(CC(C)C)C(CCO)C1 (stereo unspecified)	?	-1	i	-4%[46.1 µM]	-6%	-5
CN(C)c1ccc(C(=O)NCC2CCCO2)cc1 (stereo unspecified)	?	43*	·	?	·	64*
CCOC(=O)C(C)NC(=O)C1CCN(c2ncnc3c2nc2n3CCCCC2)CC1 (stereo unspecified)	·	·	-15%	15%[46.1 µM]	-9%	·
C[C@H]1CN([C@@H](C)CO)S(=O)(=O)c2ccc(Br)cc2O[C@@H]1CN(C)C(=O)Cc1cccnc1	·	·	-1%	·	-7%	·
COc1ccc2[nH]c(=O)cc(C(=O)O)c2c1	4%[14.2 µM]	-3	2%	26%	-16%	-8
CCn1cc2nc(SCC(=O)Nc3cc(OC)ccc3OC)n(Cc3ccc(Cl)cc3)c(=O)c2n1	13µM*	·	-14%	-2%[46.1 µM]	-12%	·
CC(=O)N1CCCc2cc(S(=O)(=O)N3CCC(C(=O)NC4CCC(C)CC4)CC3)ccc21 (stereo unspecified)	·	·	2%	-7%[46.1 µM]	-10%	·

Screens: PubChem BioAssay, National Center for Advancing Translational Sciences (NCATS)
